Test results reported in PubChem BioAssay (NCI).
This is part of a sample that, as a whole, favours compounds with a hit. Of some 79,000 tested, about 15% had one in any assay. Values without a mark were called inactive. The source made the active and inactive calls. No stated cut-off is given here; in the data, active means growth inhibition above about 70%; inactive means the rest.

Test: NCI Yeast Anticancer Drug Screen. Data for the rad50 strain (AID 155);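 further: 0% = growth of vehicle-only cultures of the same strain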
Details: S. cerevisiae rad50 strain growth inhibition; at 50.0 µM; stronger effect = higher value
Description: Growth inhibition of yeast strains with defined genetic alterations is measured as a screen for potential anti-cancer activity. Selected strains with alterations in DNA damage repair or cell cycle control were exposed to compounds and growth inhibition was measured relative to vehicle treated controls. The strain used in this assay is rad50

**Q.** With `COc1ccc(NC2=C(C)C(=O)C3=C(C2=O)[C@H](COC(N)=O)[C@]2(OC)[C@@H]4N[C@@H]4CN32)cc1` as the compound, how does the growth inhibition read?
**A.** The growth inhibition was 81.7% (active).

**Q.** With `Cc1cc(C)c(C#N)c(SSC(Cl)(Cl)Cl)n1` as the compound, how does the growth inhibition read?
**A.** Its growth inhibition is 5.75%.

**Q.** For `C=CCC1(O)CCC2C3CCC4=CC(=O)CCC4=C3C=CC21CC` (stereo not given), which growth inhibition is on record?
**A.** Its growth inhibition is 26.9%.

**Q.** Which growth inhibition does the source give for `CCN(CC)c1ccc([P+](=O)O)cc1` here?
**A.** The growth inhibition was 6.45%.

**Q.** Which growth inhibition does the source give for `CC(=O)[O-].CC(=O)[O-].O=C(N/N=C/c1cc(Cl)cc(Cl)c1O)c1ccncc1.[Cu+2]` here?
**A.** Its growth inhibition is 2.55%.

**Q.** Which growth inhibition does the source give for `CCOC(=O)C(C#N)c1ccccc1` (stereo not given) here?
**A.** Its growth inhibition is 22.3%.

**Q.** Which growth inhibition does the source give for `c1ccc(C2(N3CCOCC3)CSC2)cc1` here?
**A.** Its growth inhibition is -6.05%.

**Q.** For `N#Cc1ccc(Cc2ccccn2)cc1Cl`, which growth inhibition is on record?
**A.** Its growth inhibition is -1.55%.

**Q.** For `COc1cc(C)c(OP(=O)(OC)OC)cc1C`, which growth inhibition is on record?
**A.** Its growth inhibition is 15.3%.

**Q.** With `C=CCn1nnc(N)n1` as the compound, how does the growth inhibition read?
**A.** Its growth inhibition is -11.8%.

**Q.** Which growth inhibition does the source give for `S=C=Nc1cccc2ccccc12` here?
**A.** Its growth inhibition is -13.7%.

**Q.** With `O=[N+]([O-])OC(c1ccncc1)C(O[N+](=O)[O-])c1ccncc1` (stereo not given) as the compound, how does the growth inhibition read?
**A.** Its growth inhibition is 7.7%.

**Q.** For `NCCc1c[nH]c2ccccc12`, which growth inhibition is on record?
**A.** Its growth inhibition is 10.8%.

**Q.** For `CC(Cl)CN1CCCCC1` (stereo not given) (tested in a mixture with another compound), which growth inhibition is on record?
**A.** Its growth inhibition is 15.2%.

**Q.** For `CC1(Cl)C(=O)NC(=O)NC1O` (stereo not given), which growth inhibition is on record?
**A.** Its growth inhibition is 4.45%.

**Q.** With `O=C1CCCN1` as the compound, how does the growth inhibition read?
**A.** Its growth inhibition is -8.1%.

**Q.** For `CNC1(c2ccc(F)cc2)CCCCC1`, which growth inhibition is on record?
**A.** The growth inhibition was -15.8%.

**Q.** For `CCCCCC(N)CC(=O)O` (stereo not given), which growth inhibition is on record?
**A.** Its growth inhibition is 8.95%.

**Q.** Which growth inhibition does the source give for `Cc1c2ccccc2c(C)c2c1cc[n+]1ccccc21` here?
**A.** Its growth inhibition is 14.1%.

**Q.** For `COc1cc(C2c3[nH]c4ccccc4c3C[C@H]3COC(=O)N23)cc(OC)c1OC` (stereo not given in full), which growth inhibition is on record?
**A.** Its growth inhibition is 62.6%.

**Q.** Which growth inhibition does the source give for `O=C(C/C(=N/O)C(=O)NC1=C(Cl)C(=O)c2ccccc2C1=O)CC(c1ccccc1)c1c(O)c2ccccc2oc1=O` (stereo not given) here?
**A.** Its growth inhibition is 39.5%.

**Q.** For `COc1ccc(CC[N+](C)(C)C)cc1`, which growth inhibition is on record?
**A.** Its growth inhibition is -3.85%.

**Q.** Which growth inhibition does the source give for `COc1cc2c(cc1OC)C13CCN4C=C5CCOC6CC(=O)N2C1C6C5CC43` (stereo not given) here?
**A.** The growth inhibition was -25.4%.

**Q.** With `CCOP(=O)(OCC)/C(C#N)=C/c1cccc(OC)c1` as the compound, how does the growth inhibition read?
**A.** The growth inhibition was 57.5%.

**Q.** Which growth inhibition does the source give for `CC1C2C=CC1C(c1c3ccc(=O)cc-3oc3cc(O)ccc13)C2C(=O)O` (stereo not given) here?
**A.** Its growth inhibition is -4.85%.

**Q.** With `COC(=O)C1(O)c2ccccc2N=C2C1CCN2C` (stereo not given) as the compound, how does the growth inhibition read?
**A.** Its growth inhibition is 15.1%.

**Q.** For `COC1=CC=C2[C@@H]3Cc4ccc(OC)c5c4[C@]2(CCN3CCCl)C1O5` (stereo not given in full), which growth inhibition is on record?
**A.** Its growth inhibition is 27%.

**Q.** Which growth inhibition does the source give for `COC1OOC(OC)c2ccccc2-c2ccccc21` (stereo not given) here?
**A.** Its growth inhibition is -15.3%.

**Q.** With `O=C(O)C(O)(c1ccccc1)c1ccco1` (stereo not given) as the compound, how does the growth inhibition read?
**A.** Its growth inhibition is 12.8%.

**Q.** For `CC(=O)OCC1OC([Se-])C(OC(C)=O)C(OC(C)=O)C1OC(C)=O.N#CCC[PH+](CCC#N)CCC#N.[Au+]` (stereo not given), which growth inhibition is on record?
**A.** Its growth inhibition is 7.35%.

**Q.** With `CC(=O)O[C@H]1C(=O)[C@@]2(C)[C@H]([C@H](OC(=O)c3ccccc3)[C@@]3(O)C[C@H](O)C(C)=C1C3(C)C)[C@]1(OC(C)=O)CO[C@@H]1C[C@@H]2O` as the compound, how does the growth inhibition read?
**A.** The growth inhibition was 8.05%.

**Q.** With `[C-]#[O+].[C-]#[O+].[C-]#[O+].[C-]#[O+].[C-]#[O+].[C-]#[O+].[Fe].[Fe].c1ccc([P-]c2ccccc2[P-]c2ccccc2)cc1` (stereo not given) as the compound, how does the growth inhibition read?
**A.** Its growth inhibition is 8.7%.

**Q.** With `N.N.NC(CS)C(=O)[O-].NC(CS)C(=O)[O-].[Pt+4]` (stereo not given) as the compound, how does the growth inhibition read?
**A.** Its growth inhibition is 15%.

**Q.** Which growth inhibition does the source give for `O=C1NC(=O)C(CCO)(c2ccccc2)C(=O)N1` here?
**A.** Its growth inhibition is -21.6%.

**Q.** Which growth inhibition does the source give for `[Cl][Hg][c]1ccccc1N=Nc1ccccc1` here?
**A.** Its growth inhibition is 91.7% (active).

**Q.** For `CNCCc1ccc(O)c2ccc3ccc(OC)c(O)c3c12`, which growth inhibition is on record?
**A.** The growth inhibition was 2.5%.

**Q.** For `O=[N+]([O-])c1ccc(C[N+]23CCN(CC2)CC3)cc1`, which growth inhibition is on record?
**A.** The growth inhibition was 5.9%.

**Q.** For `c1ccc(-c2c[se]nn2)cc1`, which growth inhibition is on record?
**A.** Its growth inhibition is 4.65%.

**Q.** For `Cn1cnnc1N`, which growth inhibition is on record?
**A.** Its growth inhibition is 5.4%.

**Q.** For `O=C(/C=C/c1ccccc1)CCC1C(=O)NC(=S)NC1=O`, which growth inhibition is on record?
**A.** Its growth inhibition is -4.05%.
